Screens deposited in PubChem BioAssay by National Center for Advancing Translational Sciences (NCATS).
TDP1 cell CPT = growth inhibition of DT40 Tdp1-/-;hTDP1 cells with camptothecin (screen for TDP1 inhibitors); chicken DT40 Tdp1-/-;hTDP1 cells + 20 nM CPT, ATP luminescence, 48 h; hit rate 12% among 420,000; Potency, µM (doses to about 46.2 µM), for the others: at the top dose activity change, negative = growth inhibition, actives largely listed as inhibitors; AID 686979; also: potency is read from the fitted curve at half-maximal effect; nearly all actives have a fitted effect of over 55% in size
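Cell growth measured by CellTiter-Glo luminescence after a minimum 48 h, 37 C compound exposure with 20 nM CPT in Tdp1-knockout DT40 cells stably expressing hTDP1, seeded 400/well; qHTS titration format.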
IL-1B inflam inh = blocks inflammasome-driven IL-1 beta release. THP-1 LPS/ATP IL-1B secretion, AlphaLISA, 16 h; hits give low values. activity change, % at 57.5 µM. hit rate 4.7% among 360,000. AID 743279; in the data active = activity change below about -50%; inconclusive = mostly about -30% to -49%
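THP-1 cells pretreated 1 hr with compounds (up to 57.5 uM final), then stimulated with LPS (250 ng/mL final) plus ATP (1.25 mM final); secreted IL-1B measured by AlphaLISA after 16 hr, decreased signal indicating inhibition.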
DT40 TDP1 no CPT = qHTS for Inhibitors of human tyrosyl-DNA phosphodiesterase 1 (TDP1): qHTS in cells in absence of CPT | DT40 Tdp1-/- hTDP1 cells, no CPT, ATP luminescence, 48 h | Potency, µM (top dose mostly 46.2 µM), inactives show at the top dose activity change, negative = growth inhibition, hits mostly inhibitors | hit rate 15% among 420,000; also: potency is read from the fitted curve at half-maximal effect; nearly all actives have a fitted effect of over 55% in size
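Chicken DT40 Tdp1-/- cells complemented with human TDP1, screened without camptothecin (DMSO vehicle only), 400 cells/well. Compounds pin-transferred, cells incubated at 37 °C for at least 48 hr. Growth read as ATP-dependent luminescence (CellTiter-Glo, 30 min at RT).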
Six1-Eya2 inh = blocks human Six1 binding to Eya2; Q15475+O00167; AlphaScreen GST-Six1/His-Eya2 binding, biochemical; hits give low values; activity change, % (no concentration beside the values); hit rate 0.56% among 360,000; AID 651725; in the data active = activity change below about -65%; inconclusive = mostly about -30% to -63%
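Six1/Eya2 binding was read as AlphaScreen signal after compounds were pinned into GST-Six1 plus His-tagged Eya2 (5X stock 250/500 nM) in pH 8.0 Tris/NaCl/TCEP buffer, beads added, then incubated 1 h, 37 C, dark.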
TDP1 inh = TDP1 (human) enzyme inhibition; Potency, µM (series often up to 130 µM), for the others: at the top dose activity change, negative = inhibition, most hits filed as inhibitors; AID 485290; Q9NUW8; recombinant TDP1, AlphaScreen DNA substrate cleavage; hit rate 0.28% among 350,000; also: potency is read from the fitted curve at half-maximal effect; nearly all actives have a fitted effect of over 40% in size
Target sequence (Q9NUW8 whole entry, looked up): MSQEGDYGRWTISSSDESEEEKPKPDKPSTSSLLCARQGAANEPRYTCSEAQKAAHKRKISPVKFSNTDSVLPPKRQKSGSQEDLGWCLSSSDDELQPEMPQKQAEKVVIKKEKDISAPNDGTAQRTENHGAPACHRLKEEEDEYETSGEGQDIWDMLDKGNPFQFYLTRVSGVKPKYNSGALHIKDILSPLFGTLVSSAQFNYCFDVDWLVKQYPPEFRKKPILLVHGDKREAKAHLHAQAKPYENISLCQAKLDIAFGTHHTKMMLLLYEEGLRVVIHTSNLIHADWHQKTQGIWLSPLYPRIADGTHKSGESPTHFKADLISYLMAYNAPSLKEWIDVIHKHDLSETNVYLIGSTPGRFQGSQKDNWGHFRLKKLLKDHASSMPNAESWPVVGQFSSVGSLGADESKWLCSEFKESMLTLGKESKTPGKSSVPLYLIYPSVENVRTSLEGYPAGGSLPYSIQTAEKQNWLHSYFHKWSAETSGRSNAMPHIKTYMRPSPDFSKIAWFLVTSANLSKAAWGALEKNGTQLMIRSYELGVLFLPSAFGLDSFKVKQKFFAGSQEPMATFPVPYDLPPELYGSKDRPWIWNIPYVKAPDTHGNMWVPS
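AlphaScreen read-out: signal falls as enzyme removes the 3' tyrosine-FITC from a 5'-biotinylated DNA oligo (15 nM, 5 min, RT). Enzyme was E. coli-made recombinant Tdp1 at 1 nM, exposed to compound for 15 min beforehand; beads 10 ug/ml, 10 min.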
CtBP-E1A blk = CtBP/E1A binding inhibition; hit rate 0.49% among 340,000; activity change, % (no concentration beside the values); AlphaScreen GST-E1A/His-CtBP binding, 1536-well; hits give low values; in the data active = activity change below about -65%; inconclusive = mostly about -30% to -63%
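Homogeneous bead-based format: GST-tagged E1A captured on glutathione donor beads, His-tagged CtBP on nickel acceptor beads; compounds precede bead addition by 2 h at 37 °C.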
An asterisk follows results filed as active; u = inconclusive; x = not tested or not shown; [ ] = another dose, or the depositor's remark. Hits are enriched below; roughly 18% of the tested compounds scored in any of these assays. Unless noted, calls follow the shape of the dose curve; as a rule, active = well fitted curve in the direction sought with a large enough effect; inconclusive = small, poorly fitted or top-dose-only effect, or another doubt; inactive = no such curve, though single readings can be large; an effect the other way counts as inactive or inconclusive. % is scaled to controls: 0 for no effect and ±100 for the full control effect.

SMILES	TDP1 cell CPT	IL-1B inflam inh	DT40 TDP1 no CPT	Six1-Eya2 inh	TDP1 inh	CtBP-E1A blk
CC(C)(C)c1ccc(C(=O)Oc2ccc3c(c2)OCC3=O)cc1	-24%	13	-20%	-2	0%	-1
CCOC(=O)N1CCN(c2cc3[nH]c(=S)[nH]c3cc2F)CC1	u	13	2%	-2	3%	4
Cc1cccc(N2CCN(C(=O)C3CCN(S(=O)(=O)N4CCOCC4)CC3)CC2C)c1 (stereo unspecified)	18µM*	22	21µM*	-1	2%	x
CCOc1ccc(Br)cc1S(=O)(=O)Nc1ccc(N2CCOCC2)cc1	u	14	u	-3	3%	-6
CCOc1ccc(C(=O)CC(Sc2ccc(C)cc2)C(=O)O)cc1 (stereo unspecified)	u	u	u	-18	-3%	-14
Cc1ccc(S(=O)(=O)c2nc(-c3cccs3)oc2SCc2ccc(F)cc2)cc1	16µM*	x	10µM*	x	0%	x
CCOc1ccccc1NC(=O)C(=O)c1cc(C)n(-c2ccc(F)cc2)c1C	u	x	-26%	x	6%	x
Nc1c(C(=O)Nc2ccccc2)c2nc3ccccc3nc2n1CCCN1CCOCC1	u	-78*	u	u	1%	u
CN1CCC(CC(C(=O)N2CCCC2)(c2ccccc2)c2ccccc2)C1 (stereo unspecified)	23µM*	-18	u	4	x	0
CCc1cnc2c(c1SCC(=O)c1ccc(OC)cc1)c(=O)n(C)c(=O)n2C	12µM*	x	12µM*	x	5%	x
O=C1OCCC1Sc1nnc(-c2ccccc2Br)n1Cc1ccccc1 (stereo unspecified)	-1%	-54*	0%	9	0%	6
O=C(NCCc1ccccn1)c1cc(-c2cccc3ccccc23)nc2ccccc12	26µM*	-14	u	-23	2%	-10
O=C(Cn1c2ncccc2c(=O)n1-c1ccccc1)NCc1ccccc1	u	x	u	x	5%	x
CC(C)(CO)NCc1ccc(Br)cc1	21µM*	-4	u	-1	5%	-11
Cc1ccc(N(CC(=O)Nc2cc(C)ccc2C)S(C)(=O)=O)cc1	24%	-12	-10%	17	x	-8
Cc1cc(Cl)ccc1NS(=O)(=O)c1ccc2c(c1)CCN2S(C)(=O)=O	u	x	21µM*	x	-1%	x
O=C(COC(=O)/C=C/c1ccc(OC(F)F)cc1)Nc1cccc(S(=O)(=O)N2CCOCC2)c1	u	-11	21µM*	-2	-2%	-9
O=C(CSc1ncnc2ccccc12)Nc1ccc2c(c1)OCO2	u	-65*	u	-4	-1%	-2
Cc1ccc2nc(-c3cccnc3SCC(=O)N3c4ccccc4CC3C)[nH]c2c1 (stereo unspecified)	u	-5	u	10	3%	0
c1ccc(SSc2ccccn2)nc1	2.9µM*	-91*	4.6µM*	11	x	2
COC(=O)c1cccc(Nc2nc(-c3ccncc3)nc3ccccc23)c1	u	17	u	-14	x	10
CC(C)(C)c1ccc(Oc2ccc(NC(=O)c3cccs3)cn2)cc1	u	-80*	u	4	4%	7
N#Cc1c(NC(=O)Cn2c(=O)oc3ccccc32)oc(-c2ccccc2)c1-c1ccccc1	9.2µM*	0	8.2µM*	-13	9%	-12
Cc1cccc(-n2c(=O)c(C#N)cc3c(=O)n4ccccc4nc32)c1	u	-13	0%	-1	-1%	7
Cc1cc(/C=C2/C(=O)NN(c3ccccc3)C2=O)c(C)n1-c1ccc(O)cc1	u	-29	18µM*	-3	8%	5
SMILES	TDP1 cell CPT	IL-1B inflam inh	DT40 TDP1 no CPT	Six1-Eya2 inh	TDP1 inh	CtBP-E1A blk
Cc1cc(C)c(NS(=O)(=O)c2ccc(NC(=O)c3cccs3)cc2)c(C)c1	-5%	-7	-11%	1	5%	6
Cc1ccc(NCCC(=O)c2cccs2)cc1	2.9µM*	-7	5.2µM*	-29	0%	-17
COc1cccc(/C=N/Nc2nnc3c(n2)[nH]c2ccccc23)c1OC	u	63	u	3	3%	-12
CCOC(=O)c1cc(C#N)c(Oc2ccccc2OC)nc1-c1ccccc1	u	-1	23µM*	26	0%	18
COC(=O)c1ccccc1NC(=S)NC(=O)c1ccc2c(c1)OCO2	u	-6	-30%	u	5%	9
O=C(COC(=O)CSCc1ccccc1)NCc1ccccc1	18%	34	0%	4	-5%	-2
Cc1ccc(C(=O)NCCC2=CCCCC2)cc1S(=O)(=O)N1CCCCC1	u	-58*	u	5	-1%	-15
CC(C)c1ccc(/C=C2\SC(=S)N(CCC(=O)N3CCCCC3CCO)C2=O)cc1 (stereo unspecified)	u	-51*	21µM*	-13	10%	x
COc1ccc(N(CC(=O)N2CCc3ccccc3C2)S(=O)(=O)c2c(C)[nH]c(=O)[nH]c2=O)cc1	-14%	13	-3%	-4	6%	9
CCc1nc2ccc(C(=O)NCCCn3ccnc3)cn2c1N(C)CCC(C)C	u	-3	u	0	x	-5
O=C(c1ccc(S(=O)(=O)N2CCCCCC2)cc1)N1CCCC(C(F)(F)F)C1 (stereo unspecified)	u	13	u	2	2%	1
Cc1ccc(OCC(=O)Nc2ccc3c(c2)nc(CCN2CCN(C)CC2)n3C)cc1	u	23	u	1	5%	x
COCCNc1nc(NCC2CCCCC2)c2sc(-c3ccccc3)cc2n1	15µM*	-103*	8.2µM*	6	x	-3
COC(=O)c1ccc(N2C(c3ccsc3)=Cc3cc4c(cc3C2CC(=O)c2ccco2)OCO4)cc1 (stereo unspecified)	21µM*	9	15µM*	-15	x	-5
Cc1cccc(C(=O)NCC(=O)NCC(c2ccco2)N2CCCCC2)c1 (stereo unspecified)	-9%	1	-1%	-10	x	0
COc1cccc(CN2CC(O)=C(c3nc(-c4ccc(Cl)cc4)cs3)C2=N)c1	-18%	53	9.2µM*	-3	1%	10
